Source: PubChem BioAssay (National Center for Advancing Translational Sciences (NCATS))
POLB inh: inhibitors of human DNA polymerase beta. P06746. Pol beta primer extension/strand displacement, fluorescence kinetic. Potency, µM (series often up to 114 µM), without a hit: top-dose activity change, negative = inhibition, actives largely listed as inhibitors. 340,000 tested, 1.3% active; also: potency is read from the fitted curve at half-maximal effect; % is scaled to controls: 0 for no effect and ±100 for the full control effect
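Values derive from four-parameter Hill fits of normalized kinetic data: reads at 0 and 10 min following addition of 50 nM substrate to 10 nM Pol beta preincubated 15 min with compound.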
FEN1 inhibitor: inhibitors of human flap endonuclease 1 | P39748 | Recombinant FEN1 flap cleavage, fluorescence, 15 min | Potency, µM (titrated, usually from 114 µM), for inactives: top-dose activity change, negative = inhibition, hits mostly inhibitors | 390,000 tested, 0.35% active | AID 588795; also: potency is read from the fitted curve at half-maximal effect; % is scaled to controls: 0 for no effect and ±100 for the full control effect; nearly all actives have a fitted effect of over 65% in size
Target sequence (P39748 whole entry, looked up): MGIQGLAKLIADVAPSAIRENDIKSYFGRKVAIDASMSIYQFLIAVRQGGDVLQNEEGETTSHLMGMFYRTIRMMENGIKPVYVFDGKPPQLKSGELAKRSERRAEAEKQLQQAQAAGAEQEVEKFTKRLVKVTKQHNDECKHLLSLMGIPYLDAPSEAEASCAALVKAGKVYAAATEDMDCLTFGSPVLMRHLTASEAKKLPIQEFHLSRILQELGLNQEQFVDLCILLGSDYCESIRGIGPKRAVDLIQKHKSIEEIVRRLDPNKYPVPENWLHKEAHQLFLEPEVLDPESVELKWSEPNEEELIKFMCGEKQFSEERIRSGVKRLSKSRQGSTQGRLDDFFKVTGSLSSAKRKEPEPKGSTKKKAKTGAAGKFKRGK
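In this screen, 50 nM flap DNA substrate was added to 10 nM FEN1 pretreated with compound for 15 min at room temperature; cleavage was followed with reads at 0 and 15 min, and Hill fitting gave concentration–response parameters.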
WRN helicase inh: inhibitors of human WRN helicase; Q14191; 360,000 tested, 0.46% active; Potency, µM (doses to about 114 µM), for inactives: top-dose activity change, negative = inhibition, actives largely listed as inhibitors; WRN helicase unwinding, fluorescent forked duplex, kinetic; also: potency is read from the fitted curve at half-maximal effect; % is scaled to controls: 0 for no effect and ±100 for the full control effect; nearly all actives have a fitted effect of over 55% in size
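Fluorescence dequenching readout, ex 525 nm/em 598 nm, kinetic mode: forked duplex DNA (100 nM final) with adjacent fluorophore and quencher unwound by WRN (20 nM final) with 2 mM ATP. Compound preincubation 15 min, room temperature.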
Pol kappa inh-1: inhibitors of human DNA polymerase kappa. Q9UBT6. purified Pol kappa, fluorescent DNA synthesis assay, 10 min. Potency, µM (doses to about 107 µM), for the others: top-dose activity, negative = inhibition, usual class: inhibitors. 400,000 tested, 0.53% active. AID 588579; also: potency is read from the fitted curve at half-maximal effect; % is scaled to controls: 0 for no effect and ±100 for the full control effect
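10 nM Pol kappa was preincubated with compounds for 15 min at room temperature. Reaction started with 50 nM (final) substrate. Fluorescence read kinetically at 0 and 10 min.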
Pol eta inh-1: blocks human DNA polymerase eta activity; 390,000 tested, 1.2% active; Potency, µM (series often up to 114 µM), for the others: at the highest dose activity change, negative = inhibition, hits mostly inhibitors; Q9Y253; AID 588591; recombinant Pol eta, fluorescent DNA replication assay; also: potency is read from the fitted curve at half-maximal effect; % is scaled to controls: 0 for no effect and ±100 for the full control effect
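Pol eta (10 nM) was preincubated with compounds for 15 min at room temperature, after which fluorescent replication substrate (50 nM final) was added to start the reaction. Fluorescence was read kinetically at 0 and 10 min.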
POLI inh: DNA polymerase iota (human) inhibition; Q9UNA4; Pol iota fluorescent replication assay, 10 min; Potency, µM (highest dose often 115 µM), for inactives: top-dose activity, negative = inhibition, usual class: inhibitors; 390,000 tested, 1% active; also: potency is read from the fitted curve at half-maximal effect
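Fluorescent replication assay read twice, at 0 min and 10 min after adding 50 nM (final) substrate. Enzyme (10 nM) and compounds were first incubated 15 min at room temperature; enzyme-free buffer wells were negative controls.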
GALK confirm: confirmation of human galactokinase (GALK) inhibitors | shares compounds with Pol eta inh-1 | purified GALK, Kinase-Glo ATP depletion luminescence | Potency, µM (doses to about 115 µM), inactives show at the top dose activity, negative = inhibition, most hits filed as inhibitors | 150 tested, 70% active
Target sequence (P51570 whole entry, looked up): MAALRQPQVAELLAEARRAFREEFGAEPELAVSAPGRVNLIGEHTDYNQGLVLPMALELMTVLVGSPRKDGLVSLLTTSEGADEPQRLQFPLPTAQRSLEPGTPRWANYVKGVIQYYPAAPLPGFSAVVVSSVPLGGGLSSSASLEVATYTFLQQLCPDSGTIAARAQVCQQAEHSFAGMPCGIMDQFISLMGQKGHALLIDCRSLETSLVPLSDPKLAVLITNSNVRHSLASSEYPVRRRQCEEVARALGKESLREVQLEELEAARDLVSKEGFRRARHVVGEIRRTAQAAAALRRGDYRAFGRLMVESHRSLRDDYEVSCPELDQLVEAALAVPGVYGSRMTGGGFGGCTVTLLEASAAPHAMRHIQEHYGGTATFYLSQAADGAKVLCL
Redox cycling: generates H2O2 by redox cycling, flagging GALK artifacts. shares compounds with Pol eta inh-1. Phenol red-HRP H2O2 redox cycling, absorbance 600 nm. Potency, µM (series often up to 115 µM), for the others: at the top dose activity change, negative = H2O2 signal, usual class: inhibitors. 150 tested, 40% active
HEK293 tox: counter-screen for GALK inhibitors: HEK293 cell cytotoxicity; AID 2547; HEK-293 viability, ATP luminescence (CellTiter-Glo), 24/48 h; 170 tested, 10% active; Potency, µM (doses to about 46.1 µM), without a hit: at the highest dose activity change, negative = cytotoxicity, hits mostly inhibitors; shares compounds with Pol eta inh-1; also: potency is read from the fitted curve at half-maximal effect; % is scaled to controls: 0 for no effect and ±100 for the full control effect
Pol kappa inh-2: confirmation of human DNA polymerase kappa inhibitors. Potency, µM, hits mostly inhibitors. shares compounds with Pol eta inh-1. purified Pol-kappa, fluorescent strand-displacement substrate. 920 tested, 76% active; also: potency is read from the fitted curve at half-maximal effect
Pol eta inh-2: confirmation of human DNA polymerase eta inhibitors; shares compounds with Pol eta inh-1; Pol eta primer extension, TAMRA/BHQ fluorescence, 10 min; Potency, µM, usual class: inhibitors; 2,600 tested, 64% active; AID 720502; also: potency is read from the fitted curve at half-maximal effect
Numbers without * were called inactive; ? = inconclusive; . = no result shown; ! = a repeat was not active; [ ] = another dose, or the depositor's remark. Sampled rows, rich in hits. Any-hit rate of the full collection: about 2.4%. Calls follow the shape of the dose curve; as a rule, active = well fitted curve in the direction sought with a large enough effect; inconclusive = small, poorly fitted or top-dose-only effect, or another doubt; inactive = no such curve, though single readings can be large; an effect the other way counts as inactive or inconclusive.

SMILES	POLB inh	FEN1 inhibitor	WRN helicase inh	Pol kappa inh-1	Pol eta inh-1	POLI inh	Pol eta inh-2	others
O=S(=O)(Nc1nc2n(n1)C(c1ccccc1)C=C(c1ccc(Cl)cc1)N2)c1ccccc1 (stereo not drawn)	22%	9%	.	0%	89µM*	-19%	?	Pol kappa inh-2=67*
Nc1nc2c(c(=O)[nH]1)CN(Cc1ccccc1)CC2	.	20%	-2%	4%	-21%	64%	.
COc1ccccc1NC(=O)c1cc2cc3ccc(OC)c(Cl)c3nc2s1	2.8µM*	?	.	-9%[60.1 µM]	?	-27%	?	Pol kappa inh-2=21*
Nc1c(C(=O)Nc2ccc(Br)cc2)sc2nc(-c3ccco3)ccc12	-26%	-11%	-21%	-8%	-5%	5%	.
CNC(=O)Cn1c(=O)c2cccn2c2ccc(F)cc21	-7%	24%	.	7%	12%	-7%	.
CS(=O)(=O)N1Cc2ccccc2CC1C(=O)O (stereo not drawn)	18µM*	1%	-11%[11.6 µM]	?	8.9µM*	?	60*
Cc1cc(S(=O)(=O)Nc2ccc(-c3ccc(N4CCCCCC4)nn3)cc2)c(C)cc1Cl	?	9%	.	-13%[60.1 µM]	-10%	16%	.
Cc1cccc(C)c1-n1ncc(C(=O)Nc2ccc3c(c2)OCCO3)c1C1CCN(C(=O)OC(C)(C)C)CC1	4%	-25%	.	-15%	-19%	5%	.
COc1ccccc1CNC(=O)C(=O)NCCC1CCCCN1S(=O)(=O)c1ccc(C)cc1 (stereo not drawn)	.	-2%	-15%	-6%	-20%	15%	.
O=C1CS/C(=N\N=C\c2ccco2)N1c1ccccc1	?	-12%	-9%[11.6 µM]	?	?	?	?	Pol kappa inh-2=?
CCOC(=O)c1cc(-c2ccccc2)n(-c2cccc(C(=O)Nc3cccc(SC)c3)c2)c1C	?	-24%	.	-7%[60.1 µM]	3%	-13%	.
CCOC(=O)C1=C(COC(=O)COc2ccccc2C=O)NC(=O)NC1C (stereo not drawn)	.	-9%	-25%	?	13µM*	?	76*
Cc1ccc(C2C(=O)N(C3CCCCCC3)CC(=O)N2CCC2=CCCCC2)cc1 (stereo not drawn)	3%	15%	.	-3%[60.1 µM]	-12%	23%	.
CNC(=S)N/N=C/c1ccc(-c2ccc(C(=O)O)cc2)o1	?	-1%	-8%[11.6 µM]	?	22µM*	?	34*
N#Cc1ccc(/C=C2\CCCCn3c2nc2cc(C(=O)O)ccc2c3=O)cc1	?	-1%	11%	-2%	-7%	35%	.
COc1cccc2cc(C(=O)NCCc3c(C)[nH]c4ccc(F)cc34)c(=O)oc12	-8%	-1%	.	-6%	-4%	?	.
CCOc1ccc(/C=c2\sc3nc(-c4ccco4)nn3c2=O)cc1OCC	1%	1%	?	?	14µM*	?	?
Cc1cc(C)nc(SCC(=O)NNS(=O)(=O)c2ccc(C#N)cc2)n1	.	-20%	?	?	13µM*	18µM*	76*	Pol kappa inh-2=?
Cc1ccccc1N/N=C/c1sc(=O)n(Cc2cccc(C(=O)O)c2)c1Cl	?	1%	?	-42%	?	?	?
O=C(CSc1nc2ccccc2o1)Nc1nc2ccc(Br)cc2s1	?	11%	-2%	-18%	?	7%	.
CC1=NN(c2ccccc2)C(=O)/C1=C\c1sccc1C	-1%	?	-9%	0%	-4%	?	.
Cc1nc(NS(=O)(=O)c2ccc(Cl)s2)c2c3c(sc2n1)CCCC3	-23%	-8%	-16%	-21%	-5%	0%	.	GALK confirm=?;Redox cycling=3%;HEK293 tox=3%
Cc1cnccc1/C=C/c1ccc(N)cc1	.	15%	.	9%	.	29%	.
COc1cc(/C=C2\C(=N)N3N=C(S(C)(=O)=O)SC3=NC2=O)ccc1OS(=O)(=O)c1ccc(C)cc1	100µM*	-15%	-24%[11.6 µM]	?	32µM*	20µM*	48*
NS(=O)(=O)c1ccc(-c2ccc(/C=N/Nc3ccc(C(=O)O)cc3)o2)cc1	-16%	?	-11%	?	28µM*	50µM*	?
SMILES	POLB inh	FEN1 inhibitor	WRN helicase inh	Pol kappa inh-1	Pol eta inh-1	POLI inh	Pol eta inh-2	others
Oc1ccc(NCc2ccc(OCc3ccccc3)cc2)cc1	2%	?	-5%[11.6 µM]	?	79µM*!	10µM*	?
COc1ccc(N=C2NC(=O)/C(=C\C=C\c3ccco3)S2)cc1	10µM*	?	22µM*	?	40µM*	?	?
CCCN1CNc2c(c(=O)[nH]c(=S)n2CCc2ccccn2)C1	.	0%	.	6%	.	15%	.
CC(=O)Nc1ccc(S(=O)(=O)Nc2nc3n(n2)C(c2ccccc2)C=C(c2ccc(Cl)cc2)N3)cc1 (stereo not drawn)	-1%	8%	.	3%[60.1 µM]	?	-15%	?
Cc1cccc(CNc2ncnc3ccc(-c4ccoc4)cc23)c1	.	-7%	.	4%	-11%	-10%	.	GALK confirm=?;Redox cycling=-4%;HEK293 tox=3%
O=C(O)c1ccc(COc2ccc3ccccc3c2)o1	7%	18%	1%	4%	1%	?	.
COc1cc(C=c2c3ccccc3n3c2cc(-c2ccccc2)[n+]3C)cc(OC)c1OC	.	?	-1%[11.6 µM]	-6%	-12%	?	.
COc1cc(/C=C2/C(=O)NN(c3ccc(Cl)c(Cl)c3)C2=O)cc([N+](=O)[O-])c1O	20µM*	?	50µM*	-86%	20µM*	18µM*	30*	GALK confirm=33µM*;Redox cycling=-3%;HEK293 tox=13%
Cc1ccc(/C=C2\C(=N)N3N=C(CC(=O)N4CCCCC4)SC3=NC2=O)cc1	-21%	-15%	-2%[11.6 µM]	?	?	?	19*
